Only some compounds are listed: those with a hit (about 1.4% of all), similar ones and a draw of the others.
AmpC no deterg: blocks E. coli AmpC beta-lactamase in detergent-free assay. P00811. AmpC nitrocefin hydrolysis, absorbance 480 nm, 0.0001% Triton. Potency, µM (top dose mostly 57.1 µM), inactives show top-dose activity change, negative = inhibition, most hits filed as inhibitors. 330,000 compounds, 0.52% hits. AID 485341;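 also: plate controls were no compound for no effect and no enzyme for full effect; nearly all actives have a fitted effect of over 20% in size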
Target sequence (P00811 whole entry, looked up): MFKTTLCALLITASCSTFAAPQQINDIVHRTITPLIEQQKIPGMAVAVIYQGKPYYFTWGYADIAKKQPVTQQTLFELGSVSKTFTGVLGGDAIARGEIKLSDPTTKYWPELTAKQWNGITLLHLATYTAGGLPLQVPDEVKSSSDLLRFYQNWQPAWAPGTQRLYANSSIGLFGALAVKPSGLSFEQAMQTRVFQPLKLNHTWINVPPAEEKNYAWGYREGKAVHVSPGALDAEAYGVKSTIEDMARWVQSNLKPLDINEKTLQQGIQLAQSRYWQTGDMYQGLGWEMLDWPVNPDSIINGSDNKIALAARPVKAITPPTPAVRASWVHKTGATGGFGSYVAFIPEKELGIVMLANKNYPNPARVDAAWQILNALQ
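AmpC (5.3 nM in the dispensed reagent) in 20 mM phosphate pH 7.0 with 0.01% (detergent screen) or 0.0001% Triton X-100 was preincubated with compounds for 15 min at room temperature. Nitrocefin was then added from an 800 uM solution, and hydrolysis was followed at 480 nm.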
Giardia FBPA inh: inhibitors of Giardia lamblia fructose-1,6-bisphosphate aldolase. A8B2U2. purified Giardia FBPA. Potency, µM (titrated, usually from 59.6 µM), inactives show at the top dose activity, negative = inhibition, hits mostly inhibitors. 290,000 compounds, 0.71% hits. AID 2451; also: % is scaled to controls: 0 for no effect and ±100 for the full control effect; nearly all actives have a fitted effect of over 55% in size
Target sequence (A8B2U2 whole entry, looked up): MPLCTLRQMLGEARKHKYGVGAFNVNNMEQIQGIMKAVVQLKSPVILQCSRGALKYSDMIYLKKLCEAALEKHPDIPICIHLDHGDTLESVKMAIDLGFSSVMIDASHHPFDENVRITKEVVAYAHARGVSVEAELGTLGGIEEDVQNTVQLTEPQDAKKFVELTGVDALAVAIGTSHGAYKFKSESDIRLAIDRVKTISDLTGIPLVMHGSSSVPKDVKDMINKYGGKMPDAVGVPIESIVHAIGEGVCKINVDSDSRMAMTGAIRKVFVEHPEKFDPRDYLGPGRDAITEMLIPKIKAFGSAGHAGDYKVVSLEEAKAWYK
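Giardia FBPA (40 nM reagent) was preincubated 10 min at RT with compound (up to 57.5 uM final), then substrate plus GAPDH/TPI/NAD/arsenate coupling system with diaphorase/resazurin was added; resorufin fluorescence (525/598 nm) was read after 20 min.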
SARS PLP yeast: blocks SARS-CoV papain-like protease in a yeast assay; Potency, µM (top dose mostly 32.9 µM), inactives show top-dose activity, positive = growth rescue, actives largely listed as activators; S. cerevisiae expressing SARS-CoV PLpro, growth rescue; 330,000 compounds, 0.19% hits; AID 485353; calls by dose curve; also: 0% is about no effect; nearly all actives have a fitted effect of over 55% in size
AmpC inh detg: blocks E. coli AmpC beta-lactamase in detergent assay; P00811; AmpC hydrolysis of nitrocefin, absorbance 480 nm, 0.01% Triton; Potency, µM (highest dose often 114 µM), for the others: at the top dose activity change, negative = inhibition, hits mostly inhibitors; 370,000 compounds, 0.041% hits; AID 485294;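 also: 0% = no-compound wells and -100% = no-enzyme wells; nearly all actives have a fitted effect of over 25% in size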
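20 mM phosphate pH 7.0 + 0.01% (detergent screen) or 0.0001% Triton X-100; 5.3 nM AmpC reagent; cpd preinc 15 min RT; nitrocefin (800 uM stock) to start; A480 q20 s × 4 min; Activity was normalised to no-enzyme and no-compound control wells.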
NS1 function inh: blocks influenza NS1 protein function; Potency, µM (series often up to 46.1 µM), inactives show at the top dose activity, positive = more growth; AID 2326; 270,000 compounds, 0.4% hits; calls by dose curve; also: actives are rising curves; nearly all actives have a fitted effect of over 50% in size
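S. cerevisiae expressing influenza A NS1, grown in glucose, washed, then diluted 1:100 into pH 6.0 -URA galactose medium with 23 nl compound. Growth recovery read as OD600; NS1-free strain serves as control.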
* marks the source's active call; other numbers are inactive results; u = inconclusive; x = not tested or not shown. Unless noted, calls follow the shape of the dose curve; as a rule, active = well fitted curve in the direction sought with a large enough effect; inconclusive = small, poorly fitted or top-dose-only effect, or another doubt; inactive = no such curve, though single readings can be large; an effect the other way counts as inactive or inconclusive. Potency is read from the fitted curve at half-maximal effect.

SMILES	AmpC no deterg	Giardia FBPA inh	SARS PLP yeast	AmpC inh detg	NS1 function inh
COc1ccccc1NC(=O)CSc1sc2c(O)cc(=O)[nH]c2c1C#N	-38.7%	-19.2%	6.9%	-1.1%	28.3%
O=C(O)c1ccccc1C(=O)O	-8.2%	x	u	2.1%	x
COC(=O)c1ccc(NC2=C(Cl)C(=O)OC2OC(=O)c2ccccc2)cc1 (stereo not given)	4.47µM*	-4.7%	-5.4%	10µM*	x
O=C(Cn1ncc2c([nH]c3ccccc32)c1=O)N1CCN(c2ccccn2)CC1	-20.4%	23.6%	-1.3%	7.4%	14.1%
COc1cccc(C2C(C(=O)c3cc4cccc(OC)c4o3)=C(O)C(=O)N2c2cc(C)on2)c1OC (stereo not given)	20µM*	22.9%	-2.0%	u	14.4%
Cc1ccc(-c2nc3ccccn3c2Nc2ccc3c(c2)OCCO3)s1	x	x	x	12.1%	x
COC(=O)c1ccccc1NC(=O)C1CCN(S(C)(=O)=O)CC1	0.159µM*	1.5%	2.4%	-0.1%	6.4%
Cc1ccc(-n2c(N)c(C(=O)N3CCN(C)CC3)sc2=S)cc1	-27.6%	9.98µM*	-3.5%	u	-15.9%
Cc1sc(NC(=O)CN2C(=O)NC3(CCCC3)C2=O)nc1-c1ccc(F)cc1	25.1µM*	x	-0.6%	u	x
COc1cc(CN2CCCC(C(=O)c3ccc4c5c(cccc35)CC4)C2)cc(OC)c1O (stereo not given)	111.5%	7.92µM*	-0.4%	2.4%	2.1%
CC(C)=NOC(=O)c1ccc(-c2ccccc2)cc1	-11.7%	4.5%	-72.0%	-12.0%	-39.7%
O=C1C(=O)N(Cc2cccnc2)C(c2ccccn2)/C1=C(/O)c1ccccc1 (stereo not given)	-2.7%	6.8%	0.7%	-9.1%	1.9%
CCCCn1c(CNC(=O)CCC)nc2ccccc21	7.08µM*	1.3%	-4.9%	-12.1%	-7.2%
Cc1nc(/N=C(\N)NC(=O)N2c3ccccc3Sc3ccccc32)nc2ccccc12	-6.2%	-2.9%	-43.8%	u	23.1%
CCOC(=O)/C=C/C(=O)Nc1ccc(S(=O)(=O)N2CCc3ccccc32)cc1	15.8µM*	4.5%	-14.0%	-11.1%	-8.9%
CC(=O)C1=C(c2ccc(Br)cc2)C(=O)c2ccccc2C1=O	-21.2%	0.281µM*	-97.0%	u	-34.4%
Cc1ccccc1Nc1c(N)c(=O)oc2ccccc12	0.316µM*	-1.2%	-3.7%	1.6%	-1.7%
O=C1C2Sc3[nH]c(=O)sc3C(c3ccccc3)C2C(=O)N1c1ccccc1 (stereo not given)	17.8µM*	x	2.2%	-8.9%	u
CCC(C)c1ccccc1NC(=O)COC(=O)CCc1cc(OC)c(OC)c(OC)c1 (stereo not given)	28.6%	-9.1%	-1.3%	u	-3.0%
Fc1ccc(C2CC(c3ccccc3)n3ncnc3N2)cc1 (stereo not given)	-14.2%	7.5%	1.0%	-1.5%	5.3%
CNC1=C(N(C(C)=O)c2ccc(Br)cc2)C(=O)c2ccccc2C1=O	-13.5%	u	-12.9%	u	-38.6%
O=S(=O)(c1ccc(NC(=S)N/N=C/c2ccc(O)c(O)c2)cc1)N1CCOCC1	15.8µM*	1.1%	0.3%	-3.7%	3.2%
COc1ccc(C2NC(=O)NC3=C2C(=O)CCC3)cc1 (stereo not given)	0.9%	10.2%	2.8%	-8.6%	7.8%
Cc1cc(C)c(S(=O)(=O)NCCn2ccc3ccccc32)c(C)c1	39.8µM*	2.8%	-24.9%	u	-38.4%
Cc1ccc(-n2c(N)c(C(=O)N3CCCCC3)sc2=S)cc1	21.8%	-4.5%	-6.6%	3.1%	-54.7%
SMILES	AmpC no deterg	Giardia FBPA inh	SARS PLP yeast	AmpC inh detg	NS1 function inh
O=c1cc(-c2ccccc2)oc2cc(O)c(O)c(O)c12	-29.9%	9.98µM*	u	x	x
CCCn1c(=O)c(C(=O)Nc2ncccc2O)c(O)c2ccccc21	-20.8%	u	5.9%	-9.2%	-10.6%
Cc1c(NC(=O)C(C)OC(=O)COc2cccc3c2OC(C)(C)C3)c(=O)n(-c2ccccc2)n1C (stereo not given)	10.5%	-0.4%	7.6%	-11.5%	-7.2%
Cc1cc(C)c(S(=O)(=O)N2CCN(C(=O)C3CC3)CC2)c(C)c1	124.6%	x	0.3%	u	x
O=C1Nc2ccc(NS(=O)(=O)c3cccs3)c3cccc1c23	8.3%	8.89µM*	5.2%	-3.8%	-10.5%
CCOc1ccc(S(=O)(=O)N(C)c2ccc(OCC(=O)Nc3nc4ccccc4s3)cc2)cc1	-8.3%	1.2%	9.0%	1.1%	-0.5%
N#Cc1c(SCC(=O)Nc2cccc(C(F)(F)F)c2)sc2c(O)cc(=O)[nH]c12	22.4µM*	-13.9%	0.1%	u	10.6%
COc1ccc(S(=O)(=O)Nc2cccc3c2O[C@H](CN(C)Cc2ccc(-c4ccccc4)cc2)[C@@H](C)CN([C@H](C)CO)C3=O)cc1	174.4%	x	2.5%	x	x
Cc1ccc(C2CC(=O)C=C(O)C2)cc1 (stereo not given)	14.1µM*	0.8%	-4.3%	-14.3%	u
CC1CCN(C(=O)CSc2nncn2C)CC1	-17.7%	6.4%	6.1%	u	6.9%
Cc1ccc(NC2=C(Cl)C(=O)OC2OC(=O)c2ccc(C)cc2)cc1 (stereo not given)	-47.1%	-8.9%	-18.6%	8.91µM*	x
COc1ccc(Cn2nnc3c(=O)[nH]c(C4CCCN(C(=O)c5ccccc5)C4)nc32)cc1 (stereo not given)	38.4%	-0.1%	1.4%	11.7%	-9.4%
Cc1cc(NC(=O)CSc2sc3c(O)cc(=O)[nH]c3c2C#N)ccc1Br	14.1µM*	4.2%	8.2%	7.0%	u
CCCOc1ccc(/C=N/NC(=S)Nc2ccccc2[N+](=O)[O-])c(O)c1	-45.4%	22.9%	10µM*	-8.8%	21.4%
COc1ccc(-n2c(SCCN(C)C)nc3ccccc3c2=O)cc1	3.9%	4.2%	5.7%	-8.0%	-1.7%
Cc1ccc(C(=O)CSc2nsc(C)c2C#N)cc1	0.251µM*	0.2%	-7.8%	3.7%	9.3%
Cc1ccc(N(C(=O)c2snc(C(N)=O)c2N)C(C(=O)NC2CCCC2)c2ccncc2)cc1 (stereo not given)	30.5%	0.1%	1.5%	1.0%	-10.0%
O=C(CSc1ccc(Br)c2cccc(Cl)c12)Nc1ccc(S(=O)(=O)Nc2nccs2)cc1	2.51µM*	14.5%	0.1%	2.1%	10.0%
CNS(=O)(=O)c1ccc2c3c(cccc13)C(=O)N2	-15.3%	0.6%	1.1%	-17.6%	-2.4%
Clc1ccc(C2CC(c3ccccc3)Nc3ncnn32)cc1 (stereo not given)	1.26µM*	3.5%	-5.2%	u	-11.4%
CCCCCn1c(C(Cc2ccccc2)NC(=O)COC)nc2ccccc21 (stereo not given)	1.26µM*	8.4%	3.4%	u	-29.6%
O=C(Oc1ccc2ccccc2c1Cl)N1CCCCCC1	-30.6%	8.1%	-57.1%	u	-16.6%

Screens: PubChem BioAssay, National Center for Advancing Translational Sciences (NCATS)
